Values joined by “and” are separate entries in the source; they are usually repeats but may differ in a detail not shown here. Identical values can stand only once. Results filed as inconclusive are left out. Active and inactive are the calls of the source. Unless noted, calls follow the shape of the dose curve; as a rule, active = well fitted curve in the direction sought with a large enough effect; inconclusive = small, poorly fitted or top-dose-only effect, or another doubt; inactive = no such curve, though single readings can be large; an effect the other way counts as inactive or inconclusive. Peptide text beside a SMILES is read from it.
Tests used:
[1] = target: Glucocorticoid receptor (Homo sapiens) (UniProt P04150); test: GR-GFP Redistribution (AID 450;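 active = compounds whose dose series gives a full or clear partial fitted curve of increased nuclear translocation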; also: potency is read from the fitted curve at half-maximal effect); details: U2OS GR-GFP nuclear translocation, laser cytometry, 2 h
[2] = target: Glucocorticoid receptor (Homo sapiens) (UniProt P04150); test: GR-EFC Redistribution (AID 451; calls by dose curve; also: potency is read from the fitted curve at half-maximal effect); details: CHO-K1 GR-EFC translocation, beta-gal luminescence, 2 h
Outline: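 Translocation of GR-ED fusion to nuclear EA restores b-gal, read by luminescence after 1 h room-temperature detection. Engineered CHO-K1 biosensor cells, 1,000/well, exposed 2 h at 37 C to titrations up to 46 uM final.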

[3] = target: Mitogen-activated protein kinase 10 (Mus musculus) (UniProt Q61831); test: JNK3 AlphaScreen Assay (AID 530; active = well fitted curve in either direction with a large enough effect, not every such curve was filed as active;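 also: kinase came from lysate of stimulated human HepG2 cells; signal reports phosphorylation of biotinylated GST-cJun 1-79 at Ser73 with 10 µM ATP; % is scaled to controls: 0 for no effect and ±100 for the full control effect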); details: JNK3 lysate, c-Jun phosphorylation; series mostly up to 57.1 µM
Outline: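 Room-temperature AlphaScreen kinase assay; pre-activated HepG2 lysate as JNK3 source, biotin-GST-cJun(1-79) substrate, 10 uM ATP, compound 15 min preincubation.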

[4] = target: 3',5'-cyclic-AMP phosphodiesterase 4B (Homo sapiens) (UniProt Q07343); test: qHTS Assay for Inhibitors of PDE-IV (AID 607; active = well fitted activation curve with a large enough effect in the main read-out, with a control signal flat, not every such curve was filed as active; also: % of control where 0% means no effect); details: HEK293 ACTOne CNG channel cells, membrane potential fluorescence; series mostly up to 22.9 µM
Outline: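 Cell-based read-out of cAMP via a modified cyclic nucleotide-gated channel and membrane potential dye (535/590 nm) in HEK293 cells expressing PDE4 endogenously. Compounds tested up to 22.9 uM final; 100 uM RO 20-1724 reference.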

[5] = Cell Viability - N2a (AID 540); details: N2a mouse neuroblastoma cell viability; at 92.2 µM (top of the series);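 also: plate controls were DMSO alone for no effect and tamoxifen control for full effect; nearly all actives have a fitted effect of over 45% in size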
Outline: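 Mouse neuroblastoma N2a cells (1500/well) were preincubated 5 hr at 37 °C, then exposed to compounds for 40 hr at 37 °C in complete medium. Viability was read as intracellular ATP by CellTiter-Glo luminescence; AC50 from Hill fits.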

[6] = Cell Viability - NIH 3T3 (AID 541); details: NIH 3T3 cell viability, qHTS; series mostly up to 92.2 µM;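 also: plate controls were DMSO alone for no effect and tamoxifen positive control for full effect; nearly all actives have a fitted effect of over 25% in size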
Outline: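 NIH 3T3 mouse embryo fibroblasts (1000 cells/well) were plated in complete medium and treated with compound for 40 hr at 37 °C. Viability was read as intracellular ATP by CellTiter-Glo luminescence; AC50 values came from Hill-equation fits of concentration-response data.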

[7] = Cell Viability - HUV-EC-C (AID 542); details: HUV-EC-C endothelial cell viability, qHTS; series mostly up to 92.2 µM; also: nearly all actives have a fitted effect of over 35% in size; also: potency is read from the fitted curve at half-maximal effect; as to activity change, negative = cytotoxicity: % is scaled to controls: 0 for no effect and ±100 for the full control effect
Outline: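 HUV-EC-C normal human vascular endothelial cells, 1000 cells/well, pre-incubated 5 hr at 37 °C, then exposed to compounds for 40 hr at 37 °C in complete medium. Viability measured as intracellular ATP by CellTiter-Glo luminescence; AC50 from Hill fits.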

[8] = Cell Viability - H-4-II-E (AID 543); details: H-4-II-E rat hepatoma viability; series mostly up to 92.2 µM; also: nearly all actives have a fitted effect of over 35% in size; also: potency is read from the fitted curve at half-maximal effect
Outline: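 Rat hepatoma H-4-II-E cells (1500/well) were plated, incubated 5 hr at 37 °C, then exposed to compounds for 40 hr at 37 °C. Cellular ATP was read by CellTiter-Glo luminescence; AC50 came from Hill-equation fits of concentration-response data.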

[9] = Cell Viability - SH-SY5Y (AID 544); details: SH-SY5Y neuroblastoma cell viability; at 92.2 µM (top of the series); also: nearly all actives have a fitted effect of over 55% in size
Outline: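 Human neuroblastoma SH-SY5Y cells (1500/well) in complete medium were exposed to compounds for 40 hr at 37 °C; intracellular ATP was then quantified by CellTiter-Glo luminescence after 20 min at room temperature. AC50 came from Hill-equation concentration-response fits.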

[10] = Cell Viability - Renal Proximal Tubule (AID 545); details: renal proximal tubule cells viability, primary cells of rat origin; series mostly up to 91.7 µM; also: nearly all actives have a fitted effect of over 40% in size
Outline: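 In this qHTS format, normal rat kidney-derived proximal tubule cells in complete culture medium receive compound titrations, then sit 40 hours at 37 °C before luciferase-based ATP quantitation; potency is reported as AC50 from concentration-response curves.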

[11] = Cell Viability - Mesenchymal (AID 546); details: mesenchymal cells viability, qHTS; at 91.7 µM (top of the series);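 also: cells exposed to compound for 40 hours before reading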
Outline: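 AC50 values reflect the drop in intracellular ATP in a human kidney mesenchymal line derived from normal glomeruli. Treatment lasts 40 hr at 37 °C in complete medium, and the signal comes from CellTiter-Glo luminescence.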

[12] = Cellular Toxicity (caspase-3) HepG2 (AID 654); details: HepG2 caspase-3 activation, luminescence, 0% = DMSO only, 100% = tamoxifen; series mostly up to 92.2 µM;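 also: cells exposed to compound for 16 hours before reading; 0% = DMSO alone and 100% = caspase signal from 100 µM tamoxifen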
Outline: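 HepG2 cells (1500/well) in complete medium were treated with compounds for 16 hr at 37 °C. Caspase-3/7 activity was then read as luminescence from peptide-aminoluciferin cleavage. AC50 came from Hill fits, normalized to DMSO and 100 uM tamoxifen.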

[13] = Cellular Toxicity (caspase-3) Jurkat (AID 655); details: Jurkat caspase-3 activation, luminescence; caspase-3 activation: at 92.2 µM (top of the series), DMSO = 0%, tamoxifen = 100%;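 also: cells exposed to compound for 16 h at 37 °C before reading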
Outline: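 qHTS in human Jurkat T-cell leukemia line: 16 hr compound treatment at 37 °C, caspase-3/7 activity measured by Caspase-Glo luminescence. AC50 derived from Hill equation.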

[14] = Cellular Toxicity (caspase-3) HUV-EC-C (AID 656); details: HUV-EC-C cells, caspase-3 activation (apoptosis), vehicle = 0, 100 µM tamoxifen = 100%; series mostly up to 92.2 µM
Outline: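 Concentration-dependent caspase 3/7 induction was assessed in HUV-EC-C cells exposed for 16 hours. Data scaled between DMSO and tamoxifen (100 uM) controls.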

[15] = Cellular Toxicity (caspase-3) BJ (AID 658); details: BJ fibroblasts, luminescence, normalized: DMSO 0%, staurosporine 100%; series mostly up to 91.7 µM
Outline: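 Readout: Caspase-Glo 3/7 luminescence increase in BJ cells after 16 hr treatment at 37 °C. Staurosporine and tamoxifen served as positive controls; AC50 values came from Hill modelling of data normalized to DMSO and 10 uM staurosporine.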

[16] = Cellular Toxicity (caspase-3) MRC-5 (AID 659); details: MRC-5 cells, luminescence, normalized: DMSO 0%, 10 µM staurosporine 100%; series mostly up to 91.7 µM
Outline: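 Concentration-dependent caspase 3/7 activation is measured in human normal lung fibroblasts (MRC-5) following 16-hour treatment. AC50 values come from standard Hill-equation modeling of luminescence normalized to DMSO and 10 uM staurosporine.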

[17] = Cellular Toxicity (caspase-3) Mesangial (AID 660); details: mesangial cells, normalized: DMSO 0%, 100 µM tamoxifen 100%; series mostly up to 91.7 µM;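 also: cells exposed to compound for 16 h before the caspase read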
Outline: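 Human renal glomerular mesangial cells (1000/well) were treated with compounds for 16 h at 37 °C in complete medium, then caspase 3/7 activity was read by Caspase-Glo luminescence. Data were normalized to DMSO and 100 uM tamoxifen; AC50 from Hill fits.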

[18] = Cellular Toxicity (caspase-3) H-4-II-E (AID 663); details: H-4-II-E rat hepatoma, scaled: DMSO 0%, 100 µM tamoxifen 100%; series mostly up to 92.2 µM;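 also: cells exposed to compound for 16 hr before readout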
Outline: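 Apoptosis induction is scored as increased luminescence from caspase 3/7 substrate cleavage in rat hepatoma H-4-II-E cells exposed to compound for 16 hr. Activity is scaled between DMSO and 100 uM tamoxifen.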

[19] = Cellular Toxicity (caspase-3) Hek293 (AID 664); details: HEK293 caspase-3 activation, DMSO = 0%, 100 µM tamoxifen = 100%; series mostly up to 92.2 µM;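 also: cells exposed to compound for 16 h at 37 °C before readout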
Outline: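 HEK293 cells were exposed to compounds in complete medium for 16 hr at 37 °C, then caspase-3/7 activity was read by Caspase-Glo 3/7 luminescence after 20 min at room temperature. Data normalized to DMSO and 100 uM tamoxifen; AC50 from Hill fits.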

[20] = Cellular Toxicity (caspase-3) Renal Proximal Tubule (AID 667); details: renal proximal tubule cells, primary cells freshly taken from rat, solvent-only wells 0%, staurosporine 100%; series mostly up to 91.7 µM;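 also: cells exposed to compound for 16 hours at 37 °C before detection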
Outline: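 Caspase-Glo 3/7 read-out, rat primary kidney proximal tubule cells. Compound exposure 16 h, 37 °C; detection after 1 h at RT. Activity scaled to DMSO and 10 uM staurosporine.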

Chain of 3',5'-cyclic-AMP phosphodiesterase 4B (Homo sapiens) (Q07343 whole entry, looked up): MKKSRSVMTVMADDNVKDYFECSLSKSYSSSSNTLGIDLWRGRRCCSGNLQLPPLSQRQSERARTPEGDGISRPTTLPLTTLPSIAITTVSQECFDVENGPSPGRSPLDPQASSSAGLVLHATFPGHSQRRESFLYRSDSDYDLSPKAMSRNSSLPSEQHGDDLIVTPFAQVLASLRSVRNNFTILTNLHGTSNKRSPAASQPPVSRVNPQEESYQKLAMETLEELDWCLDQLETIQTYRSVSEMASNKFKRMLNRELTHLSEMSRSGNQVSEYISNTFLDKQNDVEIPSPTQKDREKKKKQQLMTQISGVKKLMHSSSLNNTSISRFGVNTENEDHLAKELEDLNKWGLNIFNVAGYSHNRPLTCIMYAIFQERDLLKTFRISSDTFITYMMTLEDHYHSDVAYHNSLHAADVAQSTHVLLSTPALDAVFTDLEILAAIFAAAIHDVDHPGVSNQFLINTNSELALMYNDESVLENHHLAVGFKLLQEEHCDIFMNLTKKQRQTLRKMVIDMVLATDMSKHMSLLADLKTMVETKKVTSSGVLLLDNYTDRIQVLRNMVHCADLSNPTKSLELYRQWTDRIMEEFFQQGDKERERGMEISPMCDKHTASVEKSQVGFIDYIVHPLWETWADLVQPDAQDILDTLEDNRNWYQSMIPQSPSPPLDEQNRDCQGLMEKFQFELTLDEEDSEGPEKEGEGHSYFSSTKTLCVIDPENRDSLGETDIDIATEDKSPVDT
Chain of Glucocorticoid receptor (Homo sapiens) (P04150 whole entry, looked up, the tested form may be a part): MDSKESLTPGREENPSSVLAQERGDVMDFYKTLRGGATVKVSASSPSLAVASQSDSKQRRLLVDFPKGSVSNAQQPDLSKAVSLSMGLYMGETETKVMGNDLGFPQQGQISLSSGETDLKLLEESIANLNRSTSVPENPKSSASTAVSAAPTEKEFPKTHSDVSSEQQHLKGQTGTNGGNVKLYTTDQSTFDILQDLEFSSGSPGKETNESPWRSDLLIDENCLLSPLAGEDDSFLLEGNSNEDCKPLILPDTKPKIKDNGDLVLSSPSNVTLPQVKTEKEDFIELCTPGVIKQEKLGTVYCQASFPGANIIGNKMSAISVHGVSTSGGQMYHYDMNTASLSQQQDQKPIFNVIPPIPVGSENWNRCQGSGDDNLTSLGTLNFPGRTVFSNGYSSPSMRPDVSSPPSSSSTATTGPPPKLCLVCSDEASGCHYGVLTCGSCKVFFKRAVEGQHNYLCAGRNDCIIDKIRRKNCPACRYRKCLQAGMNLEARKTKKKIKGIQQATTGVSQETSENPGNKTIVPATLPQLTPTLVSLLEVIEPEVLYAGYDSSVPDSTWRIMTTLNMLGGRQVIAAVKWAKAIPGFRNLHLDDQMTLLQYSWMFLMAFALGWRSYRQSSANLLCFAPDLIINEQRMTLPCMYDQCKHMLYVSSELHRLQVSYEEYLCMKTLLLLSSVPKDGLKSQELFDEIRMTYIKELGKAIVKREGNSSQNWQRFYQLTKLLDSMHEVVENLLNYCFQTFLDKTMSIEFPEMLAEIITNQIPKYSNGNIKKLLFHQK

CC(=O)N[C@@H](CC(=O)O)C(=O)N[C@@H](CCC(=O)O)C(=O)O (Ac-Asp-Glu-OH)
inactive: Potency [1] > 20.6 µM and > 46 µM | Potency [2] > 20.6 µM and > 46 µM | outcome [3] | outcome [4]

CCCCC/C=C\C/C=C\CCCCCCCC(=O)O
inactive: activity change, negative = cytotoxicity [5] -28.9% | outcome [6] | Potency [7] | Potency [8] | viability change, negative = cytotoxic [9] 0.00595% | outcome [10] | activity change, negative = cytotoxicity [11] 8.92% | outcome [12] | caspase-3 activation [13] 2.62% | outcome [14] | outcome [15] | outcome [16] | outcome [17] | outcome [18] | outcome [19] | outcome [20]

CCCCCCCC(=O)O
inactive: outcome [3] | activity change, negative = cytotoxicity [5] -0.485% and -3.97% | outcome [6] | Potency [7] | Potency [8] | viability change, negative = cytotoxic [9] 0.495% and -6.94% | outcome [10] | activity change, negative = cytotoxicity [11] 4.9% and 1.62% | outcome [12] | caspase-3 activation [13] -0.427% and 1.06% | outcome [14] | outcome [15] | outcome [16] | outcome [17] | outcome [18] | outcome [19] | outcome [20]

O=S(=O)(O)O
inactive: outcome [3] | activity change, negative = cytotoxicity [5] -3.09% and 7.28% | outcome [6] | Potency [7] | Potency [8] | viability change, negative = cytotoxic [9] 2.52% and 9.94% | outcome [10] | activity change, negative = cytotoxicity [11] -5.83% and 4.47% | outcome [12] | caspase-3 activation [13] 4.57% and 0.977% | outcome [14] | outcome [15] | outcome [16] | outcome [17] | outcome [18] | outcome [19] | outcome [20]

Cc1cc(C(=O)NNCc2ccccc2)no1
inactive: Potency [1] > 20.6 µM | Potency [2] > 20.6 µM | outcome [3] | outcome [4]

IC(I)I
inactive: outcome [3] | activity change, negative = cytotoxicity [5] -10.4% | outcome [6] | Potency [7] | Potency [8] | viability change, negative = cytotoxic [9] -2.58% | outcome [10] | activity change, negative = cytotoxicity [11] 5.44% | outcome [12] | caspase-3 activation [13] -0.0373% | outcome [14] | outcome [15] | outcome [16] | outcome [17] | outcome [18] | outcome [19] | outcome [20]

Nc1ccn([C@H]2CS[C@@H](CO)O2)c(=O)n1
inactive: outcome [3] | activity change, negative = cytotoxicity [5] -5.31% | outcome [6] | Potency [7] | Potency [8] | viability change, negative = cytotoxic [9] 1.14% | outcome [10] | activity change, negative = cytotoxicity [11] 7.61% | outcome [12] | caspase-3 activation [13] -0.771% | outcome [14] | outcome [15] | outcome [16] | outcome [17] | outcome [18] | outcome [19] | outcome [20]

C[C@]12C=CC(=O)C=C1CC[C@@H]1[C@@H]2[C@@H](O)C[C@@]2(C)[C@H]1CC[C@]2(O)C(=O)COC(=O)CCC(=O)O
active: Potency [1] 0.0285 µM

CC1(C)S[C@@H]2[C@H](NC(=O)[C@@H](NC(=O)N3CCNC3=O)c3ccccc3)C(=O)N2[C@H]1C(=O)O
inactive: Potency [1] > 20.6 µM | Potency [2] > 20.6 µM | outcome [3] | outcome [4]

CCOC(C)=O
inactive: outcome [3] | activity change, negative = cytotoxicity [5] 9.44% | outcome [6] | Potency [7] | Potency [8] | viability change, negative = cytotoxic [9] -3.69% | outcome [10] | activity change, negative = cytotoxicity [11] 10.1% | outcome [12] | caspase-3 activation [13] -0.547% | outcome [14] | outcome [15] | outcome [16] | outcome [17] | outcome [18] | outcome [19] | outcome [20]

CCOc1ccc2c(c1)C(C)=CC(C)(C)N2
inactive: outcome [3] | activity change, negative = cytotoxicity [5] -9.52% | outcome [6] | Potency [7] | Potency [8] | outcome [10] | activity change, negative = cytotoxicity [11] 9.89% | outcome [4] | outcome [12] | caspase-3 activation [13] 15.7% | outcome [14] | outcome [15] | outcome [16] | outcome [17] | outcome [18] | outcome [19] | outcome [20]

COc1ccc(CCNC[C@H](O)c2ccc(O)cc2)cc1OC
inactive: Potency [1] > 46 µM | Potency [2] > 46 µM | outcome [3] | outcome [4]

O=C(O)CC/C=C\CC[C@H]1[C@@H](N2CCCCC2)[C@@H](O)C[C@@H]1OCc1ccc(-c2ccccc2)cc1
inactive: Potency [1] > 46 µM | Potency [2] > 46 µM | outcome [3] | outcome [4]

CC(C)(C)NC(=O)[C@@H]1C[C@@H]2CCCC[C@@H]2CN1C[C@@H](O)[C@H](Cc1ccccc1)NC(=O)[C@H](CC(N)=O)NC(=O)c1ccc2ccccc2n1
active: Potency [7] 50.1 µM | Potency [8] 50.1 µM | viability change, negative = cytotoxic [9] -93.9% | activity change, negative = cytotoxicity [11] -97.1% | caspase-3 activation [13] 116%
inactive: outcome [3] | outcome [6] | outcome [17] | outcome [20]

O=C1CSC2(CCN(CCCN3c4ccccc4Sc4ccc(Cl)cc43)CC2)N1
inactive: Potency [1] > 46 µM | Potency [2] > 9.22 µM | activity change, negative = inhibition [3] -6.21% [at 11.4 µM] | outcome [4]

CN(C)CCCN1c2ccccc2C(C)(C)c2ccccc21
inactive: Potency [1] > 46 µM | Potency [2] > 9.22 µM | activity change, negative = inhibition [3] -0.792% [at 11.4 µM] | outcome [4]

CC(C)(C)C(=O)OCOC(=O)[C@@H]1N2C(=O)[C@@H](N=CN3CCCCCC3)[C@H]2SC1(C)C
inactive: outcome [3] | outcome [4]

CCN(CC)Cc1cc(Nc2ccnc3cc(Cl)ccc23)ccc1O
inactive: Potency [1] > 20.6 µM | Potency [2] > 20.6 µM | outcome [3]
